# Reference: PubChem BioAssay AID504832 (National Center for Advancing Translational Sciences (NCATS), 2011)
# The whole screen tested about 310,000 compounds, of which about 18,000 (5.8%) were called active. Entries that show only a call come without a potency. Inconclusive results (about 22%) are left out. The sample holds actives, similar compounds and a random draw of the others, so the mix is not that of the screen. A number with no mark means an inactive call. Calls come from the whole dose curve; as a rule, active = well fitted inhibition curve with a large enough effect; inconclusive = small, poorly fitted or top-dose-only effect, or another doubt; inactive = no such curve, though single readings can be large or run the other way.
# Experiment: Primary qHTS for delayed death inhibitors of the malarial parasite plastid, 48 hour incubation
# Conditions: P. falciparum luciferase growth in erythrocytes; series mostly up to 28.7 µM
# In short: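 In quantitative HTS format, infected erythrocytes bearing luciferase-reporter parasites were treated for a single generation at 37 C. Luminescence after adding detection reagent served as the growth measure.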
# Potency is the fitted concentration of half-maximal effect.
SMILES,Potency,"activity change, negative = inhibition"
C[N+](C)(C)CCNC(=O)c1cc[n+](Cc2ccccc2)c(/C=N/O)c1,inactive,–
CCCn1nnnc1NCc1ccc(OC)cc1,inactive,–
OC(c1nc2ccc(F)cc2[nH]1)C(O)c1nc2ccc(F)cc2[nH]1 (stereo unspecified),inactive,–
CC(C)(C)c1ccc(C(CC(=O)O)NS(=O)(=O)Cc2ccccc2)cc1 (stereo unspecified),inactive,–
Oc1c(C=Nc2cccc3nsnc23)ccc2ccccc12,inactive,–
O=C(/C=C/c1ccco1)NC(=S)N1CCCCC1,inactive,–
COc1cc(/C=C2\SC(=S)N(Nc3ncc(C(F)(F)F)cc3Cl)C2=O)cc(OC)c1OC,inactive,–
Cc1ccc(S(=O)(=O)c2nnn3c2nc(N2CCN(c4ccccn4)CC2)c2ccccc23)cc1,1.47 µM (active),–
CCOC(=O)N1CCN(Cc2nc3cc(NC(C)=O)ccc3n2C)CC1,inactive,–
Cc1cccc(NC(=S)NCCc2ccc(Cl)cc2)c1C,2.94 µM (active),–
COc1ccc(CCNC(=O)CN(c2ccccc2)S(C)(=O)=O)cc1OC,inactive,–
COc1ccc(S(=O)(=O)NCc2ccc(C(=O)N3CCC4(CC3)OCCO4)cc2)cc1,inactive,–
CCOc1ccc(NC(=O)COC(=O)C2CCC(=O)N2)c([N+](=O)[O-])c1 (stereo unspecified),inactive,–
COc1cccc(C(=O)NNC(=O)c2cccc(F)c2)c1,inactive,–
O=C(COc1nsnc1N1CCOCC1)Nc1ccccc1Cl,inactive,–
CC(OC(=O)c1cc2ccccc2o1)C(=O)Nc1ccc(N2CCOCC2)cc1 (stereo unspecified),inactive,–
CC1CC1C(=O)OCC(=O)Nc1cccc(F)c1 (stereo unspecified),inactive,–
CC(C)=CCN1CCN(Cc2cc3ccccc3[nH]2)CC1CCO (stereo unspecified),inactive,–
CCC(CC)c1nnc(NC(=O)C2=COCCO2)s1,inactive,–
COCCN(Cc1ccccc1)C(=O)Cc1ccc(S(=O)(=O)N2CCOCC2)s1,10.4 µM (active),–
CC(Oc1cccc(Cl)c1)C(=O)NC1CC(C)(C)NC(C)(C)C1 (stereo unspecified),inactive,–
COc1ccc(NC(=O)CSc2nc(C)cs2)cc1,inactive,–
O=C(NCc1cccc(C(F)(F)F)c1)c1cccc(S(=O)(=O)N2CCN(Cc3ccccc3)CC2)c1,inactive,–
CCCCc1ccc(NC(=S)NCCCN2CCOCC2)cc1,inactive,–
CC(C)(C)OC(=O)NC(Cc1ccccc1)C(=O)NC(CSC1CCCCO1)C(=O)NN (stereo unspecified),inactive,–
O=C(Nc1ccc2cn[nH]c2c1)c1ccc(S(=O)(=O)N2CCOCC2)cc1,inactive,–

SMILES,Potency,"activity change, negative = inhibition"
Cn1c(SCC(=O)Nc2ccc(N3CCOCC3)cc2)nnc1C(F)(F)F,inactive,–
CC1(C)NC(=O)N(CC(=O)N2CCN(S(=O)(=O)c3ccccc3F)CC2)C1=O,inactive,–
CCOc1cc(/C=N/NC(=O)CN2CCCCC2)ccc1O,inactive,–
Cc1cc2c(c(=O)n1Cc1ccccc1)C1O[C@](CCCCN3C(=O)c4ccccc4C3=O)(Cc3ccccc31)O2,0.675 µM (active),–
CCN(c1ccccc1)S(=O)(=O)c1cc2c(cc1C)n(C)c(=O)c(=O)n2C,inactive,–
COc1ccc2c(C)c(CCC(=O)NC3CC3)c(=O)oc2c1C,inactive,–
COc1ccc(C2Nc3ccccc3C(=O)N2c2ccc(F)cc2)cc1Cn1nnc2ccccc21 (stereo unspecified),6.57 µM (active),–
COc1cc(-c2noc(C3CCCN(S(=O)(=O)c4cccc(Cl)c4)C3)n2)cc(OC)c1OC (stereo unspecified),13.1 µM (active),–
COC(=O)c1ccc(Cc2ccccc2)o1,inactive,–
COCCn1c(SCC(=O)Nc2ccccc2F)nc2c(c1=O)SCC2,inactive,–
CCC(C)n1c(-c2cc(OC)c(OC)c(OC)c2)nc2nc3ccccc3nc21 (stereo unspecified),13.1 µM (active),–
Cc1coc2c(O)cc3c(c12)OC1(N2CCCCC2)C(=O)NCCCC31 (stereo unspecified),11.7 µM (active),–
CSCC[C@H](NC(=O)N1CCn2c1nc1ccccc12)C(=O)NCc1ccc2c(c1)OCO2,inactive,–
CCCCNC(=O)N(O)C1N(/N=C/c2ccc(N(C)C)cc2)C(=S)SC1(C)C (stereo unspecified),–,-2.29% [at 0.00184 µM]
Cc1cc(=O)oc2c1ccc1ccccc12,inactive,–
COC(=O)Cc1ccc(OCC(=O)NC2CCCC2)cc1,inactive,–
CCCC(c1nnnn1C(C)(C)C)N1CCN(Cc2ccccc2)CC1 (stereo unspecified),inactive,–
COc1cc(CN2CCCC(C(=O)c3ccc(SC)cc3)C2)cc(Cl)c1O (stereo unspecified),11.7 µM (active),–
CC1CCc2sc(C(=O)NCC(c3ccco3)N3CCCCC3)cc2C1 (stereo unspecified),7.38 µM (active),–
COc1ccc(C)cc1Nc1nc(C)nc2c1oc1ccccc12,inactive,–
CCc1ccc(C(=O)OCC(=O)Nc2cccc(S(=O)(=O)NC3=NCCCCC3)c2)cc1,10.4 µM (active),–
O=C(c1cc(-c2cccs2)on1)N1CCCCC1,inactive,–
O=C(Nc1ccc(C(=O)N2CCCCC2)cc1)c1cccc([N+](=O)[O-])c1,inactive,–
COc1ccc(C)cc1NC(=O)Nc1ccccc1SC,inactive,–
O=C(c1ccc(Cn2cc([N+](=O)[O-])cn2)o1)N1CCCC1,inactive,–
CCOC(=O)c1sc(N)c(C#N)c1COC(=O)C1=COCCO1,inactive,–

SMILES,Potency,"activity change, negative = inhibition"
Cc1cccn2c(=O)c(/C=C(\C#N)S(=O)(=O)c3ccc(Cl)cc3)c(N3CCC(C(N)=O)CC3)nc12,inactive,–
CCC(C)(C)n1nnnc1C(c1cccs1)N1CCN(c2nc3ccccc3s2)CC1 (stereo unspecified),11.7 µM (active),–
COCCn1cnc2c1c(=O)n(CC(=O)NN)c(=O)n2Cc1ccccc1,inactive,–
CC(CC(=O)N1CCN(S(=O)(=O)c2ccccc2)CC1)n1cncn1 (stereo unspecified),inactive,–
CCn1cc(C(=O)N2CC(C)CC(C)C2)c(=O)c2cc(S(=O)(=O)N3CCCC3)ccc21 (stereo unspecified),inactive,–
O=c1c2c(-c3ccccc3)ccnc2[nH]n1-c1ccccc1,inactive,–
Cc1ccc(OCCC(=O)OCC(=O)N2c3ccccc3NC(=O)C2(C)C)cc1,inactive,–
O=C1CC(c2ccccc2)C(=O)N1c1cccc(O)c1 (stereo unspecified),inactive,–
CCC(C)NC(=O)C1c2ccccc2C(=O)N1Cc1ccccc1 (stereo unspecified),inactive,–
COc1cccc(CNC(=O)c2cccnc2Sc2ccc(Cl)cc2)c1,inactive,–
CC(=C1C(=O)c2ccccc2C1=O)N1CCN(c2ccccn2)CC1,inactive,–
CC(=O)c1ccccc1NC(=O)C1CC(=O)N(c2ccc3c(c2)OCCO3)C1 (stereo unspecified),inactive,–
CN(C)c1ccc(/C=N/N(Cc2ccccc2)c2ccccc2)cc1,inactive,–
COc1cccc(C(=O)N2CCCC(CCC(=O)NCc3ccc(F)c(F)c3)C2)c1 (stereo unspecified),inactive,–
CN(C(=O)CN1C(=O)NC(C)(CCc2ccccc2)C1=O)c1ccccc1 (stereo unspecified),inactive,–
Cc1cc(NC(=O)CCC(=O)N(CC(=O)NC2CCCC2)c2ccc(F)cc2)no1,inactive,–
O=C1CCCC2=C1C(c1ccccc1)n1c(s/c(=C/c3cccc(F)c3)c1=O)=N2 (stereo unspecified),inactive,–
O=C(NCC(c1cccs1)N1CCOCC1)c1cc(Cl)ccc1[N+](=O)[O-] (stereo unspecified),inactive,–
CC1CN(C(=O)CCC(=O)NC2CCN(Cc3ccccc3)CC2)c2ccccc2O1 (stereo unspecified),inactive,–
CCn1ccnc1CN(C)C(=O)c1cc(COc2ccc(-n3cncn3)cc2)on1,inactive,–
N#C/C(=C(/O)Cc1cccc2ccccc12)c1nc2ccccc2s1,inactive,–
Cn1c(N2CCOCC2)c(C=O)c2ccccc21,–,37.2% [at 0.00184 µM]
O=C(NCc1ccccn1)C1CCN(S(=O)(=O)c2ccc(Br)cc2)CC1,inactive,–
CC(C(=O)c1ccc(-c2ccccc2)cc1)[n+]1cccc(Br)c1 (stereo unspecified),inactive,–
COc1ccccc1/C=N\Nc1cc(C)nc(-n2nc(C)cc2C)n1,1.65 µM (active),–
C/C(=N\NC(=O)Cc1ccc(Br)cc1)c1cccnc1,inactive,–

SMILES,Potency,"activity change, negative = inhibition"
Oc1ccccc1N1CCN(c2ncnc3sc(-c4ccccc4)cc23)CC1,13.1 µM (active),–
O=C(NNC(=O)c1ccco1)Nc1ccccc1,inactive,–
CCn1c(SCC(=O)Nc2ccc3c(c2)OCCO3)nc2c(c1=O)SC(C)C2 (stereo unspecified),inactive,–
CC[C@@H]1Cc2cc(O)ccc2C2=C1c1ccc(O)cc1C[C@H]2CC,11.7 µM (active),–
Nc1c(C(=O)OCC(=O)Nc2ccc(OC(F)F)cc2)[nH]c(=O)[nH]c1=O,inactive,–
COc1cccc(N(Cc2nnc3n2CCCCC3)C(=O)Nc2ccccc2F)c1,inactive,–
C=CCOc1cccc(CNn2cn[nH]c2=S)c1,inactive,–
COc1ccc(/C=C/C(=O)OCC(=O)Nc2cccc(Oc3ccccc3)c2)c(OC)c1,inactive,–
Cc1nn(-c2ccccc2)c(C)c1/C=N/NC(=O)CSc1nc2ccccc2c(=O)n1-c1ccccc1,inactive,–
COc1ccc(NC2CCCN(C(=O)c3ccncc3)C2)cc1 (stereo unspecified),inactive,–
CCOc1ccc2[nH]c3nc(SCC(=O)NC4CCCC4)nnc3c2c1,inactive,–
COc1ccc(C(=O)Oc2cc(/C=N/NS(=O)(=O)c3ccc(C)cc3)ccc2OC)cc1,inactive,–
CC(=O)Nc1ccc(S(=O)(=O)N2CCN(CCCOc3cc(C)ccc3C)CC2)cc1,7.38 µM (active),–
Cc1c(Cl)cccc1NC(=S)NCC(O)c1ccccc1 (stereo unspecified),inactive,–
CN(C)/C=C/C(=O)c1ccccc1F,inactive,–
O=C(CCC(=O)c1ccccc1)NCc1cccc(C(F)(F)F)c1,inactive,–
CCOC(=O)C1=C(C)NC(=O)N(C(C)=O)C1c1ccc(Cl)cc1 (stereo unspecified),5.22 µM (active),–
C#CCOc1ccccc1/C=C1/C(=O)ON=C1C,–,-13.9% [at 0.00184 µM]
CC1=NCCN1S(=O)(=O)c1cccc([N+](=O)[O-])c1,inactive,–
COc1ccc(OCCNC(=O)c2cc(C3CC3)nc3c2cnn3C(C)C)cc1,13.1 µM (active),–
COc1ccc(S(=O)(=O)N2CCN(C(C)C(=O)Nc3ccc(C(C)C)cc3)CC2)cc1 (stereo unspecified),10.4 µM (active),–
O=C(NC1CCN(Cc2ccccc2)CC1)c1c(F)cccc1F,inactive,–
CNC(=O)c1sc(NCc2ccccc2OC)nc1C,inactive,–
